Hit rate of the full screen: of about 360,000 compounds, about 25,000 (6.9%) were called active. Roughly 9% stayed inconclusive and do not appear here. What follows is part of a selection rich in actives, with near analogues and random picks from the rest. A number with no mark means an inactive call. Calls come from the whole dose curve; as a rule, active = well fitted inhibition curve with a large enough effect; inconclusive = small, poorly fitted or top-dose-only effect; inactive = flat fitted curve, though single readings scatter.

Data on 31 compounds can be found in PubChem BioAssay AID588342 (National Center for Advancing Translational Sciences (NCATS), 2011).
Potency is the fitted concentration of half-maximal effect.

Sequence of Luciferin 4-monooxygenase (Photinus pyralis) (P08659 whole entry, looked up): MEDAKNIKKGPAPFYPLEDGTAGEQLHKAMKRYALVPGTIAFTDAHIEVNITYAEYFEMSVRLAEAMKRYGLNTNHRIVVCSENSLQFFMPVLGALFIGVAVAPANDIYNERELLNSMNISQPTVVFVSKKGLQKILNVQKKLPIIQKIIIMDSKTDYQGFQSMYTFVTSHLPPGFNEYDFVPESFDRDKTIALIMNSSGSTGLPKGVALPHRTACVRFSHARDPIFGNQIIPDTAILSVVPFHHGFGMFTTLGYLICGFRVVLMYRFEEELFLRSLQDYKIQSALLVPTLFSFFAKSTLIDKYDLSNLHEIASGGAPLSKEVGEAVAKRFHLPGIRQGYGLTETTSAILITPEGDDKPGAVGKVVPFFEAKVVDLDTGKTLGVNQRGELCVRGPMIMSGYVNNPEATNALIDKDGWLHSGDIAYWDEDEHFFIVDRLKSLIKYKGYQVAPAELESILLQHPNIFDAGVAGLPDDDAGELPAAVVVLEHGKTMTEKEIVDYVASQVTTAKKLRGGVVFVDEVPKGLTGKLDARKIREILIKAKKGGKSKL

In this assay the target is Luciferin 4-monooxygenase (Photinus pyralis) (UniProt P08659). The experiment in a line: qHTS profiling assay for firefly luciferase inhibitor/activator using purifed enzyme and Km concentrations of substrates (counterscreen for miR-21 project).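 For activity change, negative = inhibition: plate controls were vehicle for no effect and reference inhibitor for full effect.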 Note: nearly all actives have a fitted effect of over 55% in size. The following applies: purified FLuc, luminescence inhibition; series mostly up to 57.5 µM; activity change, negative = inhibition: at the top concentration. The gist of the method:
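Biochemical qHTS of compounds, final roughly 60 µM downward over six points, against 10 nM purified firefly luciferase using Km concentrations of substrates (10 uM D-luciferin, 10 uM ATP) in Tris acetate pH 7.5 buffer; luminescence output.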
For `Cc1oc2ncnc(N3CCOCC3)c2c1C(=O)NCCc1ccccc1`, the “activity change, negative = inhibition” value is -1.45%. On the same count and under the same terms, to `CCc1ccc(NC(=O)N2CCN(c3ccccc3)CC2)cc1` belongs -19.9%; to `O=C(CCOc1ccccc1)N(Cc1cccnc1)c1nc2ccc(Cl)cc2s1`, -5.41%. As to `N#C/C=C1\Sc2ccccc2C(=O)N1CC(=O)N1CCN(S(=O)(=O)c2ccccc2)CC1`, the Potency is 9.53 µM (active). `Cc1ccc(NC(=O)CCC(=O)N2CCC(c3ccccc3)=N2)cc1S(=O)(=O)N1CCCCC1`: the “activity change, negative = inhibition” value was 1.57%. The same measure, in the same setting: to `COc1ccc(Cl)cc1NC(=O)c1sc2nc3c(cc2c1N)CN(C)CC3` belongs -1.38%. In the case of `COc1ccc(/C=C/C(=O)Nc2ccc(C34CC5CC(CC(O)(C5)C3)C4)cc2)cc1OC`, the Potency is 0.601 µM (active). Same read-out and setting: to `CCN(CC)C(=O)CSc1ncnc2c1cnn2-c1ccccc1` belongs 16.9 µM (active). Turning to `COc1ccc(C(=O)CSc2nccc(=O)[nH]2)cc1`, the “activity change, negative = inhibition” value is 0.943%. As to `Oc1ccc(N=Cc2sc3ccccc3c2Cl)cc1`, the Potency is 5.36 µM (active). The same measure, in the same setting: in the case of `O=C(CCCOc1ccccc1)Nc1cccc(C(=O)O)c1` it was 15.1 µM (active). With `Cc1cc(C)nc(S/C=C/C(=O)c2ccccc2)n1`, the Potency is 3.79 µM (active). Turning to `COc1ccc2c(C)c(CCC(=O)NCc3ccc(OC)c(OC)c3)c(=O)oc2c1`, the “activity change, negative = inhibition” value is -2.04%. Consider `COc1ccc(OC)c(-c2noc(N3CCN(c4cc(Cl)ccc4C)CC3)n2)c1`, for which the “activity change, negative = inhibition” value was 2.18%. For the compound `CCCCC12CN3CC(C)(CN(C1)C3c1ccc(O)c(OC)c1)C2=O` (stereo unspecified), the “activity change, negative = inhibition” value was -9.79%. For the compound `O=C(NC1CC1)c1cccc(Br)c1`, the “activity change, negative = inhibition” value was 0.544%. The same measure, in the same setting: in the case of `COc1ccc(Cn2ccn(CC(=O)Nc3cc(C)ccc3C)c(=O)c2=O)cc1` it was 0.418%. In the case of `CCOC(=O)c1cccnc1NC(=O)c1ccncc1`, the “activity change, negative = inhibition” value is 1.54%.

In the case of `CCc1nc2sc(C(=O)O)c(N)c2c2c1CCCC2`, the “activity change, negative = inhibition” value is -2.9%.

`CCCc1cc(=O)oc2c(C)c(OCC(=O)NCc3ccccn3)ccc12`: the “activity change, negative = inhibition” value was -0.539%. Same read-out and setting: in the case of `COCCN1Cc2cccc(C(=O)Nc3ccccc3OC)c2C1=O` it was -1.7%. Take `Cc1ccc(N2CC(c3nnc(Cc4ccccc4Cl)o3)CC2=O)cc1` (stereo unspecified): the “activity change, negative = inhibition” value is 3.35%. The same measure, in the same setting: in the case of `COc1ccc2c(c1OC)C(=O)OC2Nc1nc(-c2ccccc2)cs1` (stereo unspecified) it was 0.505%; in that of `Cc1cnc(NC(=O)C2CCCC2)s1`, -1.27%; in that of `CCOC(=O)c1c(NC(=O)CSc2cn(CCNC(=O)c3cccc(C(F)(F)F)c3)c3ccccc23)sc2c1CCC2`, 4.53%.

Turning to `CCCOC(=O)c1ccc(N2C(=O)c3ccccc3C2=O)cc1`, the “activity change, negative = inhibition” value was -13%. For the compound `O=C(Nc1cccn(Cc2ccccc2Cl)c1=O)NC1CCCCC1`, the Potency is 21.3 µM (active). For the compound `CCOC(=O)c1ccc(NC(=O)CCS(=O)(=O)c2ccc3c(c2)oc(=O)n3C)cc1`, the “activity change, negative = inhibition” value is 1.12%. In the case of `COc1ccc2cc(C(=O)C3CCCN(C(=O)c4sc(C)nc4C)C3)ccc2c1` (stereo unspecified), the “activity change, negative = inhibition” value was -3.22%. Still for that read-out and setting: to `COc1ccc(-c2cc(NCc3ccc(F)cc3)n3cnnc3n2)cc1` belongs -7.12%; to `O=S(=O)(/C=C/c1ccccc1)N1CCNCC1`, 0.651%.
